Assay outcomes as filed in PubChem.
HPGD block – HPGD (human) dehydrogenase inhibition; AID 894; hit rate 4.3% among 150,000; P15428; purified HPGD, NADH fluorescence kinetic, PGE2 substrate; Potency, µM, inactives show at the highest dose activity change, negative = inhibition, hits mostly inhibitors; further: potency means the concentration at half of the fitted maximal effect
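20 nM HPGD preincubated 15 min at room temperature with compound in 50 mM Tris-HCl pH 8, 0.01% Tween 20. Started with 1 mM NAD+ and 30 uM prostaglandin E2; NADH fluorescence (360/450 nm) read 5 times over 30-s intervals, last minus first.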
PNC inhibitor – inhibitors of perinucleolar compartment assembly; PC3M PTB-GFP, PNC prevalence imaging, 16 h; active compounds read low; activity change (PNC), negative = inhibition, % at 10 µM; hit rate 3.1% among 140,000;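 active means readout at or below -70, meaning at least 70% loss of cells showing the perinucleolar compartment, a nuclear body marking cancer cells; inconclusive means readout between -30 and a set limit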;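 further: plate controls were DMSO wells for no effect and camptothecin positive control wells for full effect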
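Read-out is percentage of cells bearing a perinucleolar compartment, from automated 20x imaging of fixed, Hoechst-stained PC3M PTB-GFP cells. Cells were seeded 4 h, then exposed 16 h to compound (23 nl of library stock) in duplicate plates.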
ALDH1A1 inh – inhibitors of human aldehyde dehydrogenase 1A1; P00352; Purified ALDH1A1, NADH fluorescence, propionaldehyde substrate; Potency, µM (doses to about 75.3 µM), for inactives: at the highest dose activity, negative = inhibition, hits mostly inhibitors; AID 1030; hit rate 7.3% among 220,000;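 further: potency means the concentration at half of the fitted maximal effect; plate controls were no enzyme wells and a reference inhibitor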
Target sequence (P00352 whole entry, looked up): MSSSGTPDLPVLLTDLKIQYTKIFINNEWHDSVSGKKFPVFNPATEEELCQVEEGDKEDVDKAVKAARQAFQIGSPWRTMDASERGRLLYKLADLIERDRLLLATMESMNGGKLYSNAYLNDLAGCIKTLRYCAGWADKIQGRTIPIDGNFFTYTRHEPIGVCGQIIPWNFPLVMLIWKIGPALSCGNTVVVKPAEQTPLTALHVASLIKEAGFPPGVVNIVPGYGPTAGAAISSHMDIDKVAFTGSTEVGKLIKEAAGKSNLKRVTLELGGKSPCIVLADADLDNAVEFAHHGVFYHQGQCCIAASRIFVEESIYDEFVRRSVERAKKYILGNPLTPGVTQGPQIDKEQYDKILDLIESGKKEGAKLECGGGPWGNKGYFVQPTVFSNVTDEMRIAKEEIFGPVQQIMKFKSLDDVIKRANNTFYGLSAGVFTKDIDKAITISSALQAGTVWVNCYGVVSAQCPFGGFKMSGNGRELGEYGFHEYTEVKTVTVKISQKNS
Numbers without * were called inactive; u = inconclusive; x = no result shown; [ ] = another dose, or the depositor's remark. In the library only some 11% were active in any assay of this set; here they are far more common. Unless noted, the call rests on the fitted dose curve; in most records, active means well fitted inhibition curve with a large enough effect (not every such curve was filed as active); inconclusive means small, poorly fitted or top-dose-only effect, or another doubt; inactive means no such curve, though single readings can be large or run the other way. Unless noted, on the % scale 0 is the no-effect control and ±100 the full control effect.

SMILES	HPGD block	PNC inhibitor	ALDH1A1 inh
O=C(CN1CCOCC1)c1c[nH]c2ccccc12	0%	63	-5%
FC(F)(F)c1cccc(NC(=S)Nc2cccc(NC(=S)Nc3cccc(C(F)(F)F)c3)n2)c1	x	x	25µM*
N#Cc1cccnc1Oc1ccccc1	x	x	2%
O=C(COc1ccccc1Br)NCCc1nc2ccccc2[nH]1	-4%	49	11%
CCN(CC)CCNC(=O)c1cc2c(-c3ccc(Cl)cc3)nn(C)c2s1	u	4	u
COC1=CC(C)C2CC3OC(=O)CC4C(C)=C(OC)C(=O)C([C@]2(C)C1=O)[C@]34C (some centres not stated)	-8%	x	12%
NCCCCC(N)C(=O)NC(Cc1ccc(O)cc1)C(=O)NC(CCCCN)C(=O)O (configuration not stated)	-19%	x	-8%
COc1ccc(OCC#CCN2CC(C)OC(C)C2)cc1 (configuration not stated)	x	x	6.3µM*
Cc1ccc(C(=O)/C=C/c2ccc(-c3ccc(C)cc3)o2)cc1	7.1µM*	-24	0.71µM*
CN1C(=O)CCC1(O)c1ccccc1 (configuration not stated)	-2%	u	u
Cc1ccccc1OCCCn1c(CO)nc2ccccc21	x	x	-8%
CCn1c(C(=O)N2CCCC(C(=O)NCCc3ccc(C)cc3)C2)cc2sccc21 (configuration not stated)	-5%	u	32µM*
CN1CCC2(CC1)N=C(c1ccc(F)cc1)C(=S)N2C(=O)c1ccccc1	x	57	22µM*
Cc1ccc(C(=O)/C=C\C(=O)c2ccc(C)cc2)cc1	2.2µM*	-10	7.1µM*
CCOc1ccccc1C(=O)Nc1ccsc1C(=O)OC	-10%	-110*	-11%
O=C(NNC(=O)c1ccccc1C(=O)O)c1ccc(O)cc1	x	x	-2%
Cc1ccccc1-n1nnnc1SCC(=O)N(C)C1CCS(=O)(=O)C1 (configuration not stated)	x	x	11µM*
CCCC(=O)NC(=S)Nc1cccc(C(C)=O)c1	16µM*	38	-11%
N#CCCn1cc(/C=C/C(=O)O)c(-c2ccc(F)cc2)n1	x	x	13%
CCCN1CN(Cc2ccccc2)CNC1=S	-4%	u	2%
CCc1ccc(C(=O)COC(=O)CNC(=O)COc2ccccc2)cc1	0%	u	1%
Cn1cnc([N+](=O)[O-])c1Sc1nc2ccccc2[nH]1	x	x	20µM*
Cc1ccc(C(=O)Nc2cccc(C(=O)O)c2)cc1	-2%	38	0%
Cc1ccc(-[n+]2cc(=O)o[nH]2)cc1	-5%	x	0%[13.5 µM]
Cc1cc(C(=O)N2CCN(S(=O)(=O)c3ccccc3F)CC2)c(C)o1	x	x	-9%
SMILES	HPGD block	PNC inhibitor	ALDH1A1 inh
COc1cccc(CNc2ccc([N+](=O)[O-])c(NCC(=O)O)n2)c1	x	x	5%
BrC(=C\c1ccccc1)/C=N/Nc1nc(N2CCOCC2)nc(N2CCOCC2)n1	16µM*	67	0%
CN(C)C(=O)N1CCN(C(=O)N(C)C)CC1	-9%	-9	-12%
COc1ccc(Cl)cc1NC(=S)NCCSc1ccc(C)cc1	x	32	u
Cc1n[nH]c(=S)n1/N=C/c1ccc(OCc2ccc(Cl)cc2Cl)cc1	u	u	-12%
CC(CN(C)C)C(C)(O)Cc1ccc(Cl)cc1 (configuration not stated)	-8%	x	u
O=C(Nc1ccc(NC(=S)NC(=O)c2cccs2)cc1)c1ccco1	x	x	-5%
CCOC(=O)c1c(C)c(C(=O)NC(C)COC)c(C)n1C (configuration not stated)	-6%	u	9%
Cc1oc2c(c1C(=O)Nc1cccc(C(=O)O)c1)CCCC2	1%	-108*	2%
O=C(CCC(=O)c1cccs1)NCC(=O)Nc1ccc(F)c(F)c1F	-6%	33	-9%
CCOC(=O)c1c(-c2ccccc2)csc1/N=C/C1C(=O)CCCC1=O	-7%	38	3.5µM*
CC(=O)NCCCc1c[nH]c2ccc(Cl)cc12	-14%	-3	0%
O=C1/C(=C/c2ccncc2)SC(=S)N1C1CCS(=O)(=O)C1 (configuration not stated)	-24%	16	22µM*
COc1cc(/C=N/NC(=O)CSc2cc(C)c(Br)cc2C)ccc1O	-13%	16	0%
O=C(CCOc1ccccc1)Nc1ccc([N+](=O)[O-])cc1	x	x	-1%
Cc1ccc(NC(=O)Cc2noc3ccccc23)cc1	-4%	-99*	4%
CC(=O)N1CCC[C@@]2(CCN(C(=O)Nc3cccc(C#N)c3)C2)C1	-1%	x	16%
Cc1nnc(SCc2c(Cl)cccc2[N+](=O)[O-])s1	x	x	-3%
CCN(CC)C(=O)c1sc2nc(-c3cccs3)cc(-c3cccs3)c2c1N	x	x	20µM*
Cn1cnnc1SCC(=O)c1ccc(O)c(O)c1	x	x	-7%
CCN1CCC(NC(=O)Nc2cccc(C(F)(F)F)c2)CC1	x	x	3%
CCN1CCN(C(=O)Nc2cccc(C(F)(F)F)c2)CC1	-2%	-123*	2%
COc1ccc(Br)cc1/C=C/C(=O)NC(=S)Nc1ccc(Cl)c(C(=O)O)c1	x	x	-16%
O=C(CSc1nnnn1-c1ccc(F)cc1)NCc1cccs1	x	x	-2%
COc1cccc(C(=O)N2CCN=C2SC)c1	x	x	8%
SMILES	HPGD block	PNC inhibitor	ALDH1A1 inh
Cc1ccc(NS(=O)(=O)c2ccc(C(=O)OCC(=O)NCC3CCCO3)cc2)cc1 (configuration not stated)	x	x	12%
Cc1cccc(CSc2nncc(=O)[nH]2)c1	-26%	-20	-4%
COc1ccc(COC(=O)N/C=C/c2ccco2)cc1	x	x	28µM*
CCOC(=O)C1=C(O)/C(=C\c2cc(C)n(-c3ccc(F)cc3)c2C)N=C1C	x	x	9%
COc1cc(NS(C)(=O)=O)ccc1Cc1c2ccccc2nc2ccccc12	-20%	x	15%
CCCCCCOC(=O)Nc1ccc(S(=O)(=O)Nc2cccc([N+](=O)[O-])c2)cc1	-10%	-9	2%
COC(=O)c1ccc(NC(=S)Nc2ccccc2)cc1	-6%	45	-3%
CC1=NN(c2cccc(C(=O)O)c2)C(=O)/C1=C\C=C\c1ccco1	-22%	18	-9%
N#C/C(=C\c1ccccc1)C(=O)N(c1ccccn1)C1CCCCC1	-1%	u	-19%
N#CC(c1ccncc1)(c1ncc(C(F)(F)F)cc1Cl)N1CCOCC1 (configuration not stated)	x	x	0.4µM*
